A selection: hits, their analogues and other compounds. The true share with any hit is near 6.2%.
HT1080NT lethal: qHTS for induction of synthetic lethality in tumor cells producing 2HG: qHTS for the HT-1080-NT fibrosarcoma cell line. HT-1080-NT fibrosarcoma viability, CellTiter-Glo ATP luminescence, 48 h. Potency, µM (series often up to 46.1 µM), hits mostly cytotoxic. 360,000 compounds, 1.6% hits;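 further: NT is the 2HG producing partner of a matched IDH1 knockdown line; nearly all actives have a fitted effect of over 55% in size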
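HT-1080-NT fibrosarcoma cells (2HG-overproducing), 750 cells/well in RPMI with 5% FBS, dosed after 2 h and incubated 48 h at 37C. CellTiter-Glo luminescence normalized to DMSO and no-cell wells; concentration-response curves fitted and classed.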
KB-3-1 tox: qHTS assay for MDR1-selective chemotherapeutics: Primary screen using the parental adenocarcinoma cell KB-3-1; KB-3-1 viability, CellTiter-Glo ATP luminescence, 72 h; Potency, µM (doses to about 46.1 µM), usual class: cytotoxic; 400,000 compounds, 1.4% hits; AID 1347075, 2019; further: nearly all actives have a fitted effect of over 60% in size
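Luminescent ATP read-out (CellTiter-Glo) measures survival of drug-naive KB-3-1 cells after 72 h compound exposure at 37 °C. Titration series was screened from lowest to highest concentration, with DMSO vehicle plates as background controls.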
KB-V1 MDR tox: qHTS assay for MDR1-selective chemotherapeutics: Primary screen using the drug-selected MDR subline cells KB-V1; KB-V1 MDR cells viability, CellTiter-Glo, 72 h; Potency, µM (doses to about 46.1 µM), most hits filed as cytotoxic; 400,000 compounds, 3.4% hits; AID 1347076, 2019; further: nearly all actives have a fitted effect of over 60% in size
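Compound-treated KB-V1 multidrug-resistant cells, 72 h, 37 degrees C; viability by CellTiter-Glo. Fitted qHTS curves give the values.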
ATXN2 expr inh: Primary qHTS for Inhibitors of ATXN expression; HEK-293 ATXN2-luciferase reporter, luminescence, 24 h; 360,000 compounds, 0.72% hits; Potency, µM (top dose mostly 57 µM), most hits filed as inhibitors; further: nearly all actives have a fitted effect of over 55% in size
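ATXN2-luciferase reporter cells (luciferase flanked by upstream and downstream ATXN2 gene portions) were treated 24 h at 37 °C with compounds at up to 57 uM. SteadyGlo luminescence gave expression; GF-AFC fluorescence gave viability.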
ATXN viability: Viability Counterscreen for Primary qHTS for Inhibitors of ATXN expression | S2 cells (HEK-293 line with an ATXN2-luciferase reporter) viability, CellTiter-Fluor protease fluorescence, 24 h | Potency, µM (top dose mostly 56.7 µM), most hits filed as cytotoxic | 400,000 compounds, 0.49% hits; further: nearly all actives have a fitted effect of over 40% in size
HT1080 IDH1KD tx: qHTS for induction of synthetic lethality in tumor cells producing 2HG: qHTS for the HT-1080-IDH1KD cell line | HT-1080 IDH1 knockdown viability, ATP luminescence, 48 h | Potency, µM (highest dose often 46.1 µM), most hits filed as cytotoxic | 360,000 compounds, 2% hits | AID 686971, 2013
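IDH1KD HT-1080 cells, 750/well, RPMI + 5% FBS; compound pinned after 2 h settling; 48 h, 37 °C; CellTiter-Glo luminescence; % activity normalised to DMSO and no-cell wells; curves fitted, classed by r2 and efficacy.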
Of the large screens only hits and unclear results are named; the others gave an inactive call; ! = a repeat was not active. The call rests on the fitted dose curve; in most records, active means well fitted curve in the direction sought with a large enough effect; inconclusive means small, poorly fitted or top-dose-only effect, or another doubt; inactive means no such curve, though single readings can be large; an effect the other way counts as inactive or inconclusive.

COc1ccc(CNC[C@@H](CCCCN(C)Cc2ccc(OC)cc2)N2C[C@H](c3ccccc3)N(CCc3ccc(Cl)c(Cl)c3)C(=O)C2=O)cc1	HT1080NT lethal 18.4µM, HT1080 IDH1KD tx 23.1µM (no result: ATXN viability)
COc1ccc(/C=N/Nc2cc(N3CCCC3)nc(N3CCCC3)n2)cc1	HT1080NT lethal 13µM, KB-3-1 tox inconclusive, KB-V1 MDR tox inconclusive, ATXN2 expr inh 14µM, ATXN viability 28µM, HT1080 IDH1KD tx 16µM
CC(C)C(=O)N(c1cc2sc(=O)oc2c2ccccc12)S(=O)(=O)c1cccs1	HT1080NT lethal 11µM, KB-V1 MDR tox inconclusive, HT1080 IDH1KD tx inconclusive
CN1C(=O)[C@H]2[C@@H](c3ccc(C(F)(F)F)cc3)N[C@]3(CCCN(Cc4ccc(C(F)(F)F)cc4)C3=O)[C@H]2C1=O	ATXN viability inconclusive
COc1cc(Nc2ncc3c(n2)CCN(Cc2cc(F)cc(F)c2)C3)cc(OC)c1	KB-3-1 tox inconclusive, KB-V1 MDR tox 8.2µM, ATXN2 expr inh inconclusive, ATXN viability inconclusive (no result: HT1080NT lethal, HT1080 IDH1KD tx)
O=C(NCC1COc2ccccc2O1)c1ccc(F)c(S(=O)(=O)N2CCOCC2)c1 (configuration not stated)	KB-V1 MDR tox inconclusive
O=C(NC(=Nc1nc2ccccc2o1)NC(=O)c1ccccc1)c1ccccc1	none
COc1ccccc1CNC(=O)Nc1nc(C(N)CCc2ccccc2)cs1 (configuration not stated)	HT1080NT lethal inconclusive, KB-3-1 tox inconclusive, ATXN2 expr inh inconclusive, HT1080 IDH1KD tx 18.4µM (no result: ATXN viability)
CC1(c2nnc(-c3ccccc3)o2)CC(c2ccc([N+](=O)[O-])cc2)=NO1 (configuration not stated)	KB-3-1 tox 10µM, KB-V1 MDR tox 21µM, ATXN viability inconclusive
COc1ccc(Cl)cc1NC(=O)c1ccc2c(c1)CCN2S(C)(=O)=O	none (no result: HT1080NT lethal, HT1080 IDH1KD tx)
CC1Cc2ccccc2N1C(=O)c1ccc(N2CCCCC2)c([N+](=O)[O-])c1 (configuration not stated)	KB-V1 MDR tox 13µM
CCOC(=O)c1c(C)[nH]c(C(=O)OCC(=O)N(C)CC(=O)Nc2ccccc2Cl)c1C	KB-V1 MDR tox 13µM
CN(CC(=O)Nc1c(Cl)cccc1Cl)C(=O)c1ccccc1-c1nc2ccccc2s1	KB-V1 MDR tox 8.2µM
Cc1ccc(S(=O)(=O)Nc2ccccc2/C=N/c2nc3ccccc3n2C)cc1	HT1080NT lethal inconclusive, KB-3-1 tox inconclusive, ATXN2 expr inh inconclusive, HT1080 IDH1KD tx 20.6µM (no result: ATXN viability)
CC1CC(C)(C)CC2(C1)NC(=O)N(CC(=O)NC1CCCc3ccccc31)C2=O (configuration not stated)	KB-V1 MDR tox 21µM
COCCCN1CN=C(NS(=O)(=O)c2ccc(NC(C)=O)cc2)NC1	KB-V1 MDR tox inconclusive (no result: HT1080NT lethal, HT1080 IDH1KD tx)
CC(=O)OCC1=C[C@@H]2OC(=O)C3=CO[C@@H](O[C@@H]4O[C@H](CO)[C@@H](O)[C@H](O)[C@H]4O)[C@H]1[C@@H]32	none
Cc1cccc(/C=N/NC(=O)Cc2ccc(Cl)cc2)c1O	KB-3-1 tox inconclusive, ATXN viability inconclusive, HT1080 IDH1KD tx inconclusive (no result: ATXN2 expr inh)
Cc1ccc2c(c1)N(CC(=O)N1CCCc3ccccc31)C(=O)CO2	KB-V1 MDR tox 12µM
Cc1ccc2nc(N3C(=O)C(O)=C(C(=O)c4cc5ccccc5o4)C3c3cccs3)sc2c1 (configuration not stated)	none
C=CCc1cccc(/C=N/NC(=O)c2ccccc2Br)c1O	HT1080NT lethal inconclusive, KB-3-1 tox inconclusive, ATXN2 expr inh inconclusive, HT1080 IDH1KD tx inconclusive
O=C(CSc1nc2ccccc2c(=O)n1NC(=O)Cc1ccccc1)NCc1ccccc1	none
